The results in this text go back to PubChem BioAssay (Tox21).

Several values for one entry are separate records, joined by “and”; a condition that tells them apart may be missing. Identical values can stand only once. The source holds several records for some structures; these can differ, active in one and inactive in another. Activity calls are given as the source filed them. A call without a number means that no potency is given here. Unless noted, calls come from the whole dose curve.
Potency is the fitted concentration of half-maximal effect.

One experiment deals with Thyrotropin-releasing hormone receptor (Homo sapiens) (UniProt P34981). Kind of experiment: qHTS assay to identify small molecule antagonists of the thyrotropin-releasing hormone receptor (TRHR) signaling pathway (AID 1346877; active = well fitted inhibition curve with a large enough effect in the repeat runs, not every such curve was filed as active). As to conditions: TRHR-HEK293, TRH-induced calcium fluorescence, antagonist mode; series mostly up to 51.3 µM. The gist of the method: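 Intracellular calcium fluorescence, read kinetically every second over 3 min, reports TRH-evoked signalling in HEK293 cells carrying TRHR. Test compounds were added 5 min ahead of a 1 nM TRH challenge.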
Thyrotropin-releasing hormone receptor (Homo sapiens), sequence (P34981 whole entry, looked up): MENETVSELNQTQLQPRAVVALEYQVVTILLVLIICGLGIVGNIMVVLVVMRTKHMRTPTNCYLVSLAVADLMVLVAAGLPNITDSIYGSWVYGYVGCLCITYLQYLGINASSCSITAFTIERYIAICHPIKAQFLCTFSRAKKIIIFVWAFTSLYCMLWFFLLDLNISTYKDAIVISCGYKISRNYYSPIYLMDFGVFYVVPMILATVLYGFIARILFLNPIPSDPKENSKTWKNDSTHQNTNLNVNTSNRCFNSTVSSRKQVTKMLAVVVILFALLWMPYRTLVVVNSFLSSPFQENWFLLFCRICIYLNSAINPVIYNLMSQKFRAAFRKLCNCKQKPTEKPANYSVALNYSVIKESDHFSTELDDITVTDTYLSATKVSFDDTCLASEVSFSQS
(In general: In qHTS, concentration-response curves come from the screen itself.)
Turning to `O=C1NCC2(CCN(CCc3ccccc3)CC2)O1`, the Potency entry is “inactive”.

For the molecule `c1ccc2c(c1)CCCC2C1=NCCN1` (centres undefined), the Potency result is “inactive”.

Regarding `Cc1cccc(O)c1C`, the Potency result is “inactive”.

On to `NC(=Nc1ccccc1)Nc1ccccc1`, for which the Potency is 10.1 µM (active) and inactive.

For the molecule `CCc1cc(C(C)(C)C)c(O)c(C(C)(C)C)c1`, the Potency entry was “inactive”.

Regarding `CC1=C(C=O)C(C)(C)CC=C1`, the Potency result is “inactive”.

For `O=C(O)CCc1ccccc1`, the Potency entry is “inactive”.

For `NCCCCCC(=O)O`, the Potency result was “inactive”.

In the case of `CC(=O)OCCOCCOCCOC(C)=O`, the Potency result is “inactive”.

On to `Nc1nc2ccccc2[nH]1`, for which the Potency entry is “inactive”.

Turning to `c1cnc2cc3c(cc2n1)C1CNCC3C1`, the Potency result was “inactive”.

For `OCC(CO)N[C@H]1C[C@](O)(CO)[C@@H](O)[C@H](O)[C@H]1O`, the Potency entry is “inactive”.

With `Cc1occc(=O)c1OC(=O)C(C)C`, the Potency entry was “inactive”.

With `OCCN1CCNCC1`, the Potency entry is “inactive”.

As for `CCC(=O)/C=C/C1C(C)=CCCC1(C)C` (centres undefined), the Potency entry was “inactive”.

For `CC[C@@H](N)CO`, the Potency entry was “inactive”.

Consider `C=CS(=O)(=O)O`, for which the Potency result is “inactive”.

Take `Clc1ccc2c(c1)C(N1CCNCC1)=Nc1ccccc1O2`: the Potency entry was “inactive”.

On to `CC(C)(C)c1ccccc1`, for which the Potency entry was “inactive”.

As for `CCCCOCCOC(=O)c1ccccc1C(=O)OCCOCCCC`, the Potency entry is “inactive”.

Take `CC(C)CCOC(=O)c1ccc(N(C)C)cc1`: the Potency entry was “inactive”.

On to `CC(C)(C)NCC(O)COc1ccccc1OCC1CCCO1` (centres undefined), for which the Potency entry is “inactive”.

In the case of `CC1COC(=O)O1` (centres undefined), the Potency result was “inactive”.

Regarding `C=CC(=O)OCCCCCCOC(=O)C=C`, the Potency entry was “inactive”.

Regarding `CCN1CCCC1CNC(=O)c1cc(S(=O)(=O)CC)c(N)cc1OC` (centres undefined), the Potency entry was “inactive”.

Consider `CCCCN(CCO)CCCC`, for which the Potency entry is “inactive”.

For the molecule `CC(=O)CC(C)=O`, the Potency result was “inactive”.

Regarding `O`, the Potency entry was “inactive”.

As to `CCOC(=O)C(C)C(C)=O` (centres undefined), the Potency result was “inactive”.

`CC(=O)Nc1ccc(C(=O)CCl)cc1`: the Potency entry is “inactive”.

`COC(=O)/C=C/c1ccccc1`: the Potency entry was “inactive”.

On to `C[N+]1([O-])CCOCC1`, for which the Potency result is “inactive”.

Consider `CCN(CC)C(=O)Nc1ccc(OCC(O)CNC(C)(C)C)c(C(C)=O)c1` (centres undefined), for which the Potency result is “inactive”.

In the case of `Cc1cc(C(C)(C)C)c(O)c(C(C)(C)C)c1`, the Potency entry was “inactive”.

On to `CCOc1ccccc1C(N)=O`, for which the Potency result was “inactive”.

Take `O=C(O[C@@H]1Cc2c(O)cc(O)cc2O[C@@H]1c1cc(O)c(O)c(O)c1)c1cc(O)c(O)c(O)c1`: the Potency result is “inactive”.

As for `O=C1CC2(CCCC2)CC(=O)N1CCCCN1CCN(c2ncccn2)CC1`, the Potency entry was “inactive”.

For the next experiment the target is unchanged. Kind of experiment: qHTS assay to identify small molecule agonists of the thyrotropin-releasing hormone receptor (TRHR) signaling pathway (AID 1346891). As to conditions: TRHR-HEK293 calcium fluorescence, agonist mode; series mostly up to 57.6 µM. The gist of the method:
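Overnight-plated (18 h, 37 °C, 5% CO2) TRHR-Hek293 cells; 2 h calcium dye at 37 °C; compound in DMSO; 3-min kinetic fluorescence read.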
With `O=C1NCC2(CCN(CCc3ccccc3)CC2)O1`, the Potency result was “inactive”.

`c1ccc2c(c1)CCCC2C1=NCCN1` (centres undefined): the Potency entry was “inactive”.

Take `Cc1cccc(O)c1C`: the Potency entry is “inactive”.

For the molecule `NC(=Nc1ccccc1)Nc1ccccc1`, the Potency was 7.76 µM (active) and 15.1 µM (active).

Regarding `CCc1cc(C(C)(C)C)c(O)c(C(C)(C)C)c1`, the Potency entry is “inactive”.

For `CC1=C(C=O)C(C)(C)CC=C1`, the Potency entry is “inactive”.

As to `O=C(O)CCc1ccccc1`, the Potency entry was “inactive”.

Take `NCCCCCC(=O)O`: the Potency entry was “inactive”.

Turning to `CC(=O)OCCOCCOCCOC(C)=O`, the Potency result was “inactive”.

Turning to `Nc1nc2ccccc2[nH]1`, the Potency entry is “inactive”.

For `c1cnc2cc3c(cc2n1)C1CNCC3C1`, the Potency entry was “inactive”.

`OCC(CO)N[C@H]1C[C@](O)(CO)[C@@H](O)[C@H](O)[C@H]1O`: the Potency entry was “inactive”.

As to `Cc1occc(=O)c1OC(=O)C(C)C`, the Potency result was “inactive”.

For the molecule `OCCN1CCNCC1`, the Potency result is “inactive”.

`CCC(=O)/C=C/C1C(C)=CCCC1(C)C` (centres undefined): the Potency result is “inactive”.

As for `CC[C@@H](N)CO`, the Potency result was “inactive”.

In the case of `C=CS(=O)(=O)O`, the Potency entry was “inactive”.

As to `Clc1ccc2c(c1)C(N1CCNCC1)=Nc1ccccc1O2`, the Potency result was “inactive”.

For `CC(C)(C)c1ccccc1`, the Potency entry was “inactive”.

In the case of `CCCCOCCOC(=O)c1ccccc1C(=O)OCCOCCCC`, the Potency entry is “inactive”.

`CC(C)CCOC(=O)c1ccc(N(C)C)cc1`: the Potency entry was “inactive”.

Consider `CC(C)(C)NCC(O)COc1ccccc1OCC1CCCO1` (centres undefined), for which the Potency result was “inactive”.

As to `CC1COC(=O)O1` (centres undefined), the Potency result was “inactive”.

For `C=CC(=O)OCCCCCCOC(=O)C=C`, the Potency result is “inactive”.

As for `CCN1CCCC1CNC(=O)c1cc(S(=O)(=O)CC)c(N)cc1OC` (centres undefined), the Potency result is “inactive”.

As for `CCCCN(CCO)CCCC`, the Potency result is “inactive”.

For the molecule `CC(=O)CC(C)=O`, the Potency entry was “inactive”.

For the molecule `O`, the Potency result is “inactive”.

As to `CCOC(=O)C(C)C(C)=O` (centres undefined), the Potency entry is “inactive”.

`CC(=O)Nc1ccc(C(=O)CCl)cc1`: the Potency result was “inactive”.

With `COC(=O)/C=C/c1ccccc1`, the Potency result is “inactive”.

Take `C[N+]1([O-])CCOCC1`: the Potency entry was “inactive”.

Turning to `CCN(CC)C(=O)Nc1ccc(OCC(O)CNC(C)(C)C)c(C(C)=O)c1` (centres undefined), the Potency entry is “inactive”.

As to `Cc1cc(C(C)(C)C)c(O)c(C(C)(C)C)c1`, the Potency entry was “inactive”.

Take `CCOc1ccccc1C(N)=O`: the Potency result was “inactive”.

On to `O=C(O[C@@H]1Cc2c(O)cc(O)cc2O[C@@H]1c1cc(O)c(O)c(O)c1)c1cc(O)c(O)c(O)c1`, for which the Potency entry was “inactive”.

Turning to `O=C1CC2(CCCC2)CC(=O)N1CCCCN1CCN(c2ncccn2)CC1`, the Potency result is “inactive”.
